Calls of active or inactive are those of the source. Unless noted, no rule for the calls is given here.
Tests used:
[1] = tested on: Wnt5a (protein binding on small-molecule microarray); assay: small molecules binding Wnt5a protein – biophysical, small-molecule microarray, 635/667 nm fluorescence, primary screen (AID 1142); conditions: 635 nm fluorescence, higher = more signal;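 also: fluorescence read at 667 nm with signal to noise per printed feature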
[2] = ATP-based viability of Huh7 replicon cells – cell-based, CellTiter-Glo luminescence, basal, 48 h, cytotoxicity control for HCV replication inhibitor project, primary screen (AID 1143); conditions: higher = more signal, called active from +8 up or from −8 down;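 also: Huh7 hepatoma cells carrying a hepatitis C replication reporter with no stimulus; test concentration not given here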
[3] = Pseudomonas biofilm growth suppression – PAO1 strain, BacTiter-Glo luminescence, LB-PBS, primary screen (AID 1144); conditions: P. aeruginosa PAO1 biofilm, 12 h, higher = more signal
[4] = basal CRE-LacZ reporter activity in PC12 – cell-based, unstimulated, primary screen (AID 1145); conditions: no forskolin, luminescence, 4.5 h, higher = more signal, called active from +8 up or from −8 down
[5] = forskolin-driven CRE-LacZ activity in PC12 – cell-based, CRE-LacZ reporter, forskolin-stimulated, primary screen (AID 1146); conditions: luminescence, 4.5 h, higher = more signal, called active from +8 up or from −8 down;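 also: PC12 cells with 6xCRE LacZ reporter stimulated by forskolin 10 µM; beta-galactosidase reporter signal reflecting CREB driven transcription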
[6] = molecular target: Streptavidin (Streptomyces avidinii) (UniProt P22629); assay: compounds binding control protein streptavidin – biophysical, small-molecule microarray, 635/667 nm fluorescence, artefact control for SMM compound annotation, primary screen (AID 1147); conditions: higher = more signal;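 also: signal reflects streptavidin binding to arrayed compounds as a control protein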
Chain of Streptavidin (Streptomyces avidinii) (P22629 whole entry, looked up): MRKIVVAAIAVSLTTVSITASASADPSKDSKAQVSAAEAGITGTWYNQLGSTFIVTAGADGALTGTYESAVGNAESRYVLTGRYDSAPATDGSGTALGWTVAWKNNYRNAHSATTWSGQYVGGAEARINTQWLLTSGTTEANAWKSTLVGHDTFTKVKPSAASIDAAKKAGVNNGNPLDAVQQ

[7] = probe aInhba binding on compound microarray – biochemical, small-molecule microarray, 635/667 nm fluorescence, primary screen (AID 1148); conditions: higher = more signal;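 also: score merges 667nm spot fluorescence with signal-to-noise for antibody binding to printed compounds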
Torsin-1A (Homo sapiens) [8] = molecular target: Torsin-1A (Homo sapiens) (UniProt O14656); assay: TOR1A wild-type binding on microarray – cell lysate, small-molecule microarray, lysate, 635/667 nm, primary screen (AID 1149); conditions: COS7 hTOR1A-WT lysate, 635 nm fluorescence, higher = more signal
Chain of Torsin-1A (Homo sapiens) (O14656 whole entry, looked up): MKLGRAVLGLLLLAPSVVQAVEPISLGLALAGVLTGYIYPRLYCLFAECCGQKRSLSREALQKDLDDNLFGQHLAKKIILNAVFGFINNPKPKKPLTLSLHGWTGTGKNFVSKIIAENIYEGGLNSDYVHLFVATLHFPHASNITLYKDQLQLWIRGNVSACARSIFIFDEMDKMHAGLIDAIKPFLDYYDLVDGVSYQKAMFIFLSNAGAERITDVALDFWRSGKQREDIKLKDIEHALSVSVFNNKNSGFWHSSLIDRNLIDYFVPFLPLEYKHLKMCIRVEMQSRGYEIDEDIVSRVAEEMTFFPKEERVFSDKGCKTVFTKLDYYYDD

Torsin-1A (Homo sapiens) [9] = molecular target: Torsin-1A (Homo sapiens) (UniProt O14656); assay: torsin A mutant lysate binding on microarrays – cell lysate, small-molecule microarray, COS7 lysate, 635/667 nm fluorescence, primary screen (AID 1150); conditions: COS7 hTOR1A mutant lysate, 635 nm fluorescence, higher = more signal;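 also: score pools 667 nm emission and signal to noise measuring lysate protein binding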
[10] = tested on: Sonic hedgehog protein (Shh); assay: Sonic hedgehog microarray binding compounds – biochemical, small-molecule microarray, 635/667 nm fluorescence, primary screen (AID 1151); conditions: 635 nm fluorescence, higher = more signal;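 also: Shh protein binding to compounds spotted on small-molecule microarray slides; score combines spot fluorescence intensity with signal-to-noise across triplicate slides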
[11] = optical density shifts of acrAB sulA E. coli – strain DRC41, OD650, 48 h, E. coli filamentation inducer project, primary screen (AID 1152); conditions: higher = more signal, called active from +8 up or from −8 down;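 also: E. coli MC1000 strain DRC41 lacking acrAB efflux pump and sulA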
[12] = probe aLefty1 binding on compound microarray – biochemical, small-molecule microarray, 635/667 nm fluorescence, primary screen (AID 1153); conditions: higher = more signal;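 also: score merges spot fluorescence with signal-to-noise ratio from the scanned slide images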
[13] = plasmodial surface anion channel blockers, osmotic lysis – cell-based, P. falciparum Indochina, OD700, 1 h, primary screen (AID 1154); conditions: P. falciparum Indochina infected RBC osmotic lysis, higher = more signal, called active from +8 up or from −8 down
[14] = plasmodial surface anion channel blockers, osmotic lysis – cell-based, P. falciparum Indochina, OD700, 2 h, primary screen (AID 1155);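 also: lysis reports solute entry through the parasite surface anion channel PSAC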; conditions: P. falciparum Indochina infected erythrocytes, higher = more signal, called active from +8 up or from −8 down
[15] = changes in parasitized red cell lysis, either direction – P. falciparum Indochina, OD700, 3 h, PSAC antagonist project, primary screen (AID 1156); conditions: P. falciparum-infected erythrocytes, osmotic lysis, higher = more signal, called active from +8 up or from −8 down
[16] = plasmodial surface anion channel blockers, osmotic lysis – cell-based, P. falciparum Indochina, OD700, 18 h, primary screen (AID 1157); conditions: P. falciparum Indochina infected erythrocytes, osmotic lysis OD700, 18 h; higher = more signal, called active from +8 up or from −8 down
[17] = S6 kinase pathway phospho-S6 level changes – cell-based, A549, cytoblot, luminescence, serum-stimulated, primary screen (AID 1158); conditions: 5 h, higher = more signal;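 also: serum-stimulated A549 lung adenocarcinoma cells; signal is phosphorylated S6 detected by cytoblot immunostaining with HRP secondary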
[18] = molecular target: NADPH oxidase 2 (Homo sapiens) (UniProt P04839); assay: compounds shifting NOX2 Amplex Red fluorescence – cell-based, HEK293-NOX2, PMA-stimulated, NOX inhibitor project, primary screen (AID 1159); conditions: 45 min, higher = more signal, called active from +8 up or from −8 down; also: test concentration not given here
Chain of NADPH oxidase 2 (Homo sapiens) (P04839 whole entry, looked up): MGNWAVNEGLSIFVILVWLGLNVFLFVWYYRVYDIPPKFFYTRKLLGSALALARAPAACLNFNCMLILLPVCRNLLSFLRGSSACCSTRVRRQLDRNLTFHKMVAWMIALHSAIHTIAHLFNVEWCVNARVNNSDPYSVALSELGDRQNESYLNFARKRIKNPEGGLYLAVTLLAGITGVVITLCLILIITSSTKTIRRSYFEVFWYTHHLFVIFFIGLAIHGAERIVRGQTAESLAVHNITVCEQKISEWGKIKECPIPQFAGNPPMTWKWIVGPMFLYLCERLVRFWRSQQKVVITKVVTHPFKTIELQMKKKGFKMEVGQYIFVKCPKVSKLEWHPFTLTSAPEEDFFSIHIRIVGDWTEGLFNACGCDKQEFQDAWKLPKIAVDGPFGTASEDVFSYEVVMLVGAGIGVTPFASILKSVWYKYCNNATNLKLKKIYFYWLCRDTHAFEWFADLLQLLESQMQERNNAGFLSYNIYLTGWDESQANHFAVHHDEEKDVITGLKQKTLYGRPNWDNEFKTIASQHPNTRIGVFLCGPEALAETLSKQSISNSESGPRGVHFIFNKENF

[19] = molecular target: NADPH oxidase 4 (Homo sapiens) (UniProt Q9NPH5); assay: compounds shifting NOX4 Amplex Red fluorescence – cell-based, HEK293-NOX4, tetracycline-induced, NOX inhibitor project, primary screen (AID 1160); conditions: HEK293-NOX4, Amplex Red H2O2 fluorescence, 45 min; higher = more signal, called active from +8 up or from −8 down
Chain of NADPH oxidase 4 (Homo sapiens) (Q9NPH5 whole entry, looked up): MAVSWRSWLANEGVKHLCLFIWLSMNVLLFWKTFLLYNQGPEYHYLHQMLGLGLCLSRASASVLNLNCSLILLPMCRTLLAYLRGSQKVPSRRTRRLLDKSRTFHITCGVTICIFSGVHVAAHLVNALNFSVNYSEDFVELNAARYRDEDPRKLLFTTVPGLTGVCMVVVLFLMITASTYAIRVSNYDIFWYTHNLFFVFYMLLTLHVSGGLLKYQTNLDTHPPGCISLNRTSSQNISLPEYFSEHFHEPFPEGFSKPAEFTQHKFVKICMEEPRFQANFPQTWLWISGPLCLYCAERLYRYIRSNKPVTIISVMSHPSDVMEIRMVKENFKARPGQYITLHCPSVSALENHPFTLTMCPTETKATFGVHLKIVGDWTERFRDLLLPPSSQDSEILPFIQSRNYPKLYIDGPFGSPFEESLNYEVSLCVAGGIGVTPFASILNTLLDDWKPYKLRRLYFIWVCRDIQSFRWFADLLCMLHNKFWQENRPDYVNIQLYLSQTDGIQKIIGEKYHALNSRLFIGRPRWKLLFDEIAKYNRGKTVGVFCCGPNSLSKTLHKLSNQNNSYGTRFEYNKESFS

[20] = molecular target: NADPH oxidase 5 (Homo sapiens) (UniProt Q96PH1); assay: compounds shifting NOX5 Amplex Red fluorescence – cell-based, HEK293-NOX5, NOX inhibitor project, primary screen (AID 1161); conditions: HEK293-NOX5, ionomycin, 45 min, higher = more signal
Chain of NADPH oxidase 5 (Homo sapiens) (Q96PH1 whole entry, looked up): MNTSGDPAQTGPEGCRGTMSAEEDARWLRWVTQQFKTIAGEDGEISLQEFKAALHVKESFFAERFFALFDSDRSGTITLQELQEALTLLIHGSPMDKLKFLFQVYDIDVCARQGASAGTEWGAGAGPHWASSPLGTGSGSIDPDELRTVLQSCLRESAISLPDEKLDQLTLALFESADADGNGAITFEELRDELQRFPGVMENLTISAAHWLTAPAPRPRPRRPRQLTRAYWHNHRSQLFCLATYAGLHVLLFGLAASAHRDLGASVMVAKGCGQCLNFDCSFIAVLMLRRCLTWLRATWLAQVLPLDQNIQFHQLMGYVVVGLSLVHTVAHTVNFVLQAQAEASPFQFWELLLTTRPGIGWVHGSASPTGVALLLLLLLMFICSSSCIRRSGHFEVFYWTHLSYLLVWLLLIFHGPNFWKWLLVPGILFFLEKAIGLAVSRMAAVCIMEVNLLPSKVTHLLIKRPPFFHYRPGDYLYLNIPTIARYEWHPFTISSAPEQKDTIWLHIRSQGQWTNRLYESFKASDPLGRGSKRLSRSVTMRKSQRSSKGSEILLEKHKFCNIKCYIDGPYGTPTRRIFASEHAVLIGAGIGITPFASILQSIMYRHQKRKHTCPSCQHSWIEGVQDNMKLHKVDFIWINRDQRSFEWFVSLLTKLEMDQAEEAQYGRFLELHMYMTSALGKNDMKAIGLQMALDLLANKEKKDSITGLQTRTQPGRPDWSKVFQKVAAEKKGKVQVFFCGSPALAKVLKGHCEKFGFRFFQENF

SMILES | composite z-score [1] | z-score [2] | z-score [3] | z-score [4] | z-score [5] | composite z-score [6] | composite z-score [7] | composite z-score (Torsin-1A (Homo sapiens) [8]) | composite z-score (Torsin-1A (Homo sapiens) [9]) | composite z-score [10] | z-score [11] | composite z-score [12] | z-score [13] | z-score [14] | z-score [15] | z-score [16] | z-score [17] | z-score [18] | z-score [19] | z-score [20]
C=C(/C(=C/C[C@@H](OC(=O)c1ccncc1)c1ccccc1OCCO)c1cc(C(=O)OC)ccc1OC)C(C)C | 0.449 | -2.43 (inactive) | 0.128 (inactive) | 22.5 (active) | -0.267 (inactive) | 0.187 | 0.0498 | 0.438 | 1.29 | 0.698 | 0.548 (inactive) | -0.204 | 23.6 (active) | 7.36 (inactive) | 4.04 (inactive) | 1.44 (inactive) | 1.12 | -0.295 (inactive) | -1.04 (inactive) | -1.63
O=C1O[C@@H](c2ccccc2)[C@@H](c2ccccc2)N2[C@@H](c3ccccc3OCCO)[C@]3(C(=O)Nc4ccc(C#CCCO)cc43)[C@@H](C(=O)Nc3nc4ccccc4s3)[C@H]12 | 0.559 | -0.975 (inactive) | -0.562 (inactive) | -0.671 (inactive) | 0.308 (inactive) | 1.39 | 0.269 | 0.515 | 0.585 | 1.36 | 1.4 (inactive) | 0.13 | 2.06 (inactive) | 3.56 (inactive) | 1.59 (inactive) | 1.72 (inactive) | 0.206 | 1.3 (inactive) | 0.352 (inactive) | 1.23
CCOC(=O)C[C@H]1[C@H](OC(=O)c2ccc(-c3ccccc3)cc2)[C@@H](NC(=O)C2CCCCC2)c2cc(OCCCO)ccc2N1C(=O)c1ccccc1 | 0.0722 | -0.0788 (inactive) | -0.376 (inactive) | -0.0247 (inactive) | 0.178 (inactive) | 0.947 | -0.133 | -0.0488 | 0.221 | 0.957 | -0.915 (inactive) | -0.263 | 0.479 (inactive) | 0.705 (inactive) | -0.138 (inactive) | 0.505 (inactive) | 1.09 | 0.169 (inactive) | -0.849 (inactive) | 1.49
CC[C@@H]1[C@H]2C3C(=O)N(CC)C(=O)C3CC(=O)[C@H]2[C@H](c2ccc(C)cc2)N1S(=O)(=O)c1ccc(C)cc1 (stereo not given in full) | 0.163 | -2.9 (inactive) | 0.394 (inactive) | -0.77 (inactive) | -0.878 (inactive) | 1.4 | -0.0986 | -0.343 | 0.112 | 0.514 | -0.272 (inactive) | 0.0026 | 2.27 (inactive) | 1.99 (inactive) | 0.925 (inactive) | 1.3 (inactive) | -0.12 | 0.5 (inactive) | 0.458 (inactive) | 0.0674
COCCOC(=O)N1C(=O)[C@@]2(c3cc(C#Cc4ccc(OC)cc4)ccc31)[C@H](C(=O)N1CCN(c3ncccn3)CC1)[C@H]1C(=O)O[C@H](c3ccccc3)[C@H](c3ccccc3)N1[C@@H]2c1ccccc1OCCO | -0.0175 | -0.651 (inactive) | -1.1 (inactive) | -0.467 (inactive) | -0.638 (inactive) | 0.103 | -0.215 | 0.236 | 0.0863 | 1.01 | 0.0325 (inactive) | 0.406 | 2.79 (inactive) | 2.29 (inactive) | 0.641 (inactive) | 1.07 (inactive) | -0.43 | 0.405 (inactive) | 0.152 (inactive) | 1.06
C[C@]12C(=O)N(CCCCCCO)[C@@H]3C(=O)N(c4ccc(Cl)cc4)CC=CC31O[C@@H]1/C=C\CCCOC(=O)C12 (stereo not given in full) | -0.143 | -0.0337 (inactive) | -1.5 (inactive) | 0.0686 (inactive) | -0.475 (inactive) | -0.781 | -0.104 | -1.38 | -0.825 | 0.128 | 1.64 (inactive) | -0.25 | 2.61 (inactive) | -1.32 (inactive) | -0.397 (inactive) | -1.66 (inactive) | 0.654 | 1.12 (inactive) | 0.428 (inactive) | 2.22
C[C@]1(C(=O)NCCN2CCOCC2)c2ccccc2C(=O)N(Cc2ccc(OC(F)(F)F)cc2)[C@H]1c1ccc(CO)cc1 | -0.333 | -0.653 (inactive) | -0.67 (inactive) | -0.412 (inactive) | -0.51 (inactive) | -0.152 | -0.101 | 0.816 | 0.853 | -0.704 | 0.0793 (inactive) | -0.0523 | 6.9 (inactive) | 0.621 (inactive) | 3.05 (inactive) | 0.327 (inactive) | -0.173 | 0.752 (inactive) | 1.19 (inactive) | 0.0149
COCCOC(=O)N1C(=O)[C@@]2(c3cc(C#CCNC(N)=O)ccc31)[C@H](C(=O)N1CCCCCCC1)[C@H]1C(=O)O[C@H](c3ccccc3)[C@H](c3ccccc3)N1[C@@H]2c1ccc(O)cc1 | 0.233 | -0.204 (inactive) | 0.942 (inactive) | -0.0526 (inactive) | -0.333 (inactive) | 0.399 | -0.101 | 0.266 | 0.216 | 1.12 | -0.455 (inactive) | -0.0945 | -0.0508 (inactive) | -0.164 (inactive) | -0.271 (inactive) | 0.0404 (inactive) | 0.0746 | 2.56 (inactive) | 0.475 (inactive) | 1.73
COCCCNC(=O)[C@]1(Cc2ccccc2CN=[N+]=[N-])N=C(c2ccc(OCCCO)cc2)O[C@@H]1c1ccccc1 | 0.419 | -4.93 (inactive) | -0.436 (inactive) | -0.0667 (inactive) | -0.577 (inactive) | 0.723 | -0.0736 | 0.214 | 0.311 | -1.07 | 0.65 (inactive) | -0.184 | 26.2 (active) | 15.5 (active) | 1.28 (inactive) | 0.178 (inactive) | 1.64 | -1.94 (inactive) | -0.52 (inactive) | -1.46

Reference: PubChem BioAssay
